GDH-TPI counter: counter-screen for M. tuberculosis FBA inhibitors: GDH-TPI coupled enzymes; actives 1.2% (n = 360,000); GDH-TPI coupled enzyme counterscreen, NADH absorbance; inhibition, % at 4.8 µM; AID 588335; in the data active means inhibition above about 30%;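 further: 0% = DMSO wells and 100% = wells lacking the enzyme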
BioA inh: blocks M. tuberculosis BioA enzyme activity. AID 602481. actives 0.096% (n = 360,000). purified M. tuberculosis BioA enzyme, plate reader. inhibition, % at 9.99 µM; in the data active means inhibition above about 40%
Rv3671c protease: Rv3671c (M. tuberculosis) protease inhibition. P9WHR9. inhibition, % at 5.96 µM. actives 0.048% (n = 320,000). AID 2606; in the data active means inhibition above about 38%;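 further: extracellular domain of Rv3671c used as enzyme; 0% = enzyme with DMSO and 100% = no enzyme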
Target sequence (P9WHR9 whole entry, looked up, the tested form may be a part): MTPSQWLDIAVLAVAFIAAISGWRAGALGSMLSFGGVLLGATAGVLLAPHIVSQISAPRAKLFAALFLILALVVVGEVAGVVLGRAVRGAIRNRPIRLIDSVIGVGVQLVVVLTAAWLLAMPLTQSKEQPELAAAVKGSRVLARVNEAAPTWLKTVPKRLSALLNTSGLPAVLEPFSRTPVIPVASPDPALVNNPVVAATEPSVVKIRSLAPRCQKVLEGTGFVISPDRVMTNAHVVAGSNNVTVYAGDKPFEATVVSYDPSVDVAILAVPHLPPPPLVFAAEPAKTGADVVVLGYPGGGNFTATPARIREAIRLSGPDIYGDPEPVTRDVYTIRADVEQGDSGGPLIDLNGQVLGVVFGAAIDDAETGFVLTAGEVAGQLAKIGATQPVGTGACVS
FadD28 FP inh: inhibitors of Mycobacterium tuberculosis FadD28 bisubstrate binding; FadD28 bisubstrate probe binding, fluorescence polarization; inhibition, % at 12.5 µM; actives 0.22% (n = 360,000); AID 588549; in the data active means inhibition above about 8.5%, passing the limit was not always enough
Mtb FBA inh: inhibits M. tuberculosis FBA enzyme; P9WQA3; purified M. tuberculosis FBA, fluorescence read-out; inhibition, % at 1 µM; actives 2.3% (n = 360,000); AID 588726; in the data active means inhibition above about 27%;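 further: 0% = vehicle and 100% = reference inhibitor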
* = called active by the depositor; ? = inconclusive; / = no result shown; + = active, no number. Shown are actives, neighbours in structure and some others; about 3% of the full set was active somewhere.

SMILES	GDH-TPI counter	BioA inh	Rv3671c protease	FadD28 FP inh	Mtb FBA inh
COCCn1c(=N)c(C(=O)NCc2ccco2)cc2c(=O)n3cc(C)ccc3nc21	5	0	5	-1	149*
C[C@@H]1CN([C@@H](C)CO)C(=O)Cc2cc(NC(=O)Nc3ccc4c(c3)OCO4)ccc2O[C@H]1CN(C)C	/	3	/	/	/
CCCNc1nc2nc3ccccn3c(=O)c2cc1C(=O)NCCN1CCOCC1	4	1	-4	/	155*
CN(C)c1ccc(Cc2cc3c(O)ccc(O)c3cc(Cc3ccc(N(C)C)cc3)c2=O)cc1	16	/	/	11*	-3
C[C@@H]1CN([C@@H](C)CO)C(=O)c2cc(NS(=O)(=O)c3ccc(Cl)cc3)ccc2O[C@H]1CN(C)C(=O)Nc1ccccc1	/	-1	/	/	/
Cc1[nH]n(-c2ccc([N+](=O)[O-])cc2)c(=O)c1C=NCCN1CCN(C(=O)c2ccc(F)cc2)CC1	-7	1	-2	-1	5
COCCNC(=O)c1c(N)n(-c2cccc(C)c2)c2nc3ccccc3nc12	-1	0	-6	-1	183*
O=C(Nc1cc2nn(-c3ccccc3)nc2cc1Cl)c1ccco1	38*	-2	-6	-2	9
COc1ccccc1/C=N/NC(=O)c1[nH]c(C)c(C(=O)N/N=C/c2ccccc2OC)c1C	54*	/	0	-3	-2
C[C@@H]1CN([C@H](C)CO)C(=O)Cc2cc(NS(=O)(=O)c3ccc(Cl)cc3)ccc2O[C@@H]1CN(C)Cc1ccncc1	/	-1	/	/	/
CC(=O)Nc1cccc(/C(C)=N/Nc2ccc(S(=O)(=O)Nc3ccccc3C(=O)O)cc2[N+](=O)[O-])c1	11	11	/	19*	-5
C[C@@H]1CCCCO[C@@H](CN(C)C(=O)CCCN(C)C)[C@@H](C)CN([C@@H](C)CO)C(=O)c2cc(NS(=O)(=O)c3ccc(F)cc3)ccc2O1	/	0	/	/	/
Cc1ccc(F)c(NC(=O)/C(C#N)=C(\O)c2ccc(C(C)(C)C)cc2)c1	14	/	-6	29*	-4
CN(C)CCC(=O)N1C/C(=C/c2ccccc2)C(=O)/C(=C\c2ccccc2)C1	35*	/	/	-2	1
COc1ccc(NC(=O)/C(=C/c2cccs2)NC(=O)c2ccco2)cc1	45*	-1	3	-3	3
C[n+]1ccccc1/C=C/c1ccc(F)c(F)c1	35*	1	6	-4	-1
O=C(NC(=S)NNC(=O)c1ccc(Cl)cc1Cl)c1cccnc1	2	4	-11	1	-2
COc1ccc(/C=C2/SC(=S)N(NS(=O)(=O)c3ccccc3)C2=O)cc1	8	0	0	2	1
CN(C)CCCNc1nc(N)c([N+](=O)[O-])c(NCc2ccccc2)n1	41*	1	/	1	1
C[C@@H]1CCCCO[C@H](CN(C)Cc2ccc3c(c2)OCO3)[C@H](C)CN([C@@H](C)CO)C(=O)c2cc(NC(=O)Cc3ccccc3)ccc2O1	/	3	/	/	/
Cc1noc(C)c1S(=O)(=O)Nc1ccc2c(c1)CC(=O)N([C@@H](C)CO)C[C@H](C)[C@@H](CN(C)Cc1ccc(Oc3ccccc3)cc1)O2	/	-1	/	/	/
CCC(=O)Nc1nc(C)c(-c2csc(Nc3cccc(C(=O)O)c3)n2)s1	14	/	-6	4	2
CN(C)CC(=O)Nc1ccc2c(c1)[C@H]1C[C@H](CC(=O)N3CCN(C)CC3)O[C@@H](CO)[C@H]1O2	/	0	/	/	/
CCN(CC)c1ccc2nc3ccc(N)cc3[n+](-c3ccccc3)c2c1	9	22	/	48*	-6
COCCn1c(=NC(=O)c2cccs2)sc2cc(NC(C)=O)ccc21	45*	/	-3	1	4
SMILES	GDH-TPI counter	BioA inh	Rv3671c protease	FadD28 FP inh	Mtb FBA inh
CCN(CC)CCCNc1oc(-c2ccccc2[N+](=O)[O-])nc1C#N	8	/	-6	-3	1
Cc1cc(-c2ccccc2)c2ccc(NC(=O)C(C)(C)C)nc2n1	46*	-1	6	1	14
Cc1cc(Cl)ccc1-c1nc(NCc2ccccc2)nc2ccsc12	3	0	/	-2	14
Cc1c(O)ccc(C(=O)COc2ccccc2F)c1O	22	-1	-8	2	2
Cc1ccccc1N(CC(=O)N/N=C/c1ccccc1Cl)C(=O)c1ccccc1	12	-3	-15	0	0
COc1ccc2c(CC(=O)NCC3CCC(C(=O)O)CC3)cc(=O)oc2c1 (stereo unspecified)	25	-1	0	0	133*
CCN(C(=O)COC(=O)c1ccccc1NCCO)c1cccc2ccccc12	4	1	8	-2	114*
Cc1nc(NC(=O)c2cc3ccccc3o2)sc1C	31*	0	4	-1	-1
COC(=O)COc1cc(OCC(=O)OC)c2c(C)c(Cl)c(=O)oc2c1	9	/	-5	-2	+
CC1CC(C)CN(C(=O)COC(=O)c2nccnc2N)C1 (stereo unspecified)	1	0	-8	0	180*
COc1ccc(-c2cc(=O)c3c(O)cc(OC4OC(COC5OC(C)C(O)C(O)C5O)C(O)C(O)C4O)cc3o2)cc1O (stereo unspecified)	42*	0	3	-2	3
Cc1cccn2c(=O)c3cc(C(=O)NCC4CCCO4)c(=N)n(CCN4CCOCC4)c3nc12 (stereo unspecified)	24	2	3	-1	145*
CC(C)CC#Cc1ccc2c(c1)O[C@@H](CN(C)C(=O)Cc1ccccn1)[C@H](C)CN([C@@H](C)CO)S2(=O)=O	/	-2	/	/	/
O=C(N/C(=C/c1ccc(Cl)cc1)c1nc2ccccc2[nH]1)c1ccco1	42*	2	1	-2	4
CC(C)(C)c1ccc(O)c(N=Cc2c(O)ccc3ccccc23)c1	6	-3	-7	-3	-6
C[C@H](CO)N1C[C@H](C)[C@H](CN(C)Cc2ccncc2)Oc2cc(Br)ccc2S1(=O)=O	/	12	/	/	/
c1coc(-c2nc(-c3ccco3)c(-c3ccco3)nc2-c2ccco2)c1	28	0	8	?	32*
O=C(C[C@@H]1CC[C@H]2[C@@H](COC[C@H](O)CN2C(=O)c2ccncc2)O1)NCc1cc(F)cc(F)c1	/	1	/	/	/
CN(C)C(=O)COc1ccc2cc(-c3ccccc3)c(=O)oc2c1	53*	-1	-1	-2	+
C[C@@H]1CN([C@@H](C)CO)C(=O)c2cc(-c3ccccc3F)cnc2O[C@@H]1CN(C)C(=O)C1CC1	/	2	/	/	/
COc1ccc(CN2[C@H](CO)[C@@H]3c4ccccc4N(C(=O)c4ccccc4)C[C@@H]32)cc1	/	-2	/	/	/
COCCn1c(N)c(S(=O)(=O)c2cccs2)c2nc3ccccc3nc21	26	-3	-138	-1	+
CC(=O)Oc1ccccc1C(=O)Oc1ccccc1C(=O)O	18	-6	2	0	9
COc1cc(/C=N/Nc2nc3c(c(=O)n(C)c(=O)n3C)n2Cc2ccccc2)ccc1OC(=O)c1ccco1	33*	4	-22	-3	1
Cc1ccc2c(c1)Cc1nc3ccccc3nc1-2	8	/	-2	-3	57*
